Seven compounds from PubChem BioAssay can be followed below.

As a reminder, the AC50 is the concentration at which the activity in the assay is half-maximal. By IC50 is commonly meant the concentration needed to halve the response being measured. What is called viability is a read-out of living cells in per cent, often relative to untreated cells.

A short description of test [1]: growth inhibition of DIPG glioma cells, dose response, cell-based, SU-DIPG-XVII, MIPE5.0, CellTiter-Glo, qHTS (AID 1347060; cut-off not given, nearly all actives have AC50 up to about 26 µM;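 also: cells exposed to compound for 48 hours before viability readout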). As to conditions: SU-DIPG-XVII viability, CellTiter-Glo ATP luminescence. (In general: ATP-based viability assays read luminescence as a measure of living cells.)
Test [2] can be described thus: growth inhibition of DIPG glioma cells, dose response, cell-based, JHH-DIPG-1, MIPE4.0, CellTiter-Glo, qHTS (AID 1347062; cut-off not given, nearly all actives have AC50 up to about 27 µM;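 also: cells exposed to compound for two days before readout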). Conditions: JHH-DIPG-1 viability, CellTiter-Glo ATP luminescence.
Test [3] can be described thus: growth inhibition of DIPG glioma cells, dose response, cell-based, SU-DIPG-IV, MIPE4.0, CellTiter-Glo, qHTS (AID 1347063; cut-off not given, nearly all actives have AC50 up to about 30 µM;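 also: compound exposure lasted 48 hours before the viability readout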). Conditions: SU-DIPG-IV viability, CellTiter-Glo ATP luminescence.
Test [4] is described as follows: SU-DIPG-VI glioma cell viability, MIPE4.0 library, CellTiter-Glo luminescence, qHTS (AID 1347066; cut-off not given, nearly all actives have AC50 up to about 30 µM;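 also: cells exposed to compound for 48 hours before readout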). As to conditions: CellTiter-Glo ATP luminescence.
Test [5] in a line: viability loss in pontine glioma line – cell-based, SU-DIPG-XXV, MIPE5.0, CellTiter-Glo, qHTS, dose response (AID 1347065; cut-off not given, nearly all actives have AC50 up to about 26 µM;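 also: cells exposed to compound for 48 hours before ATP readout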). Conditions: CellTiter-Glo ATP luminescence.
Test [6] can be described thus: JHH-DIPG-1 glioma cell viability, MIPE5.0 library, CellTiter-Glo luminescence, qHTS (AID 1347067; cut-off not given, nearly all actives have AC50 up to about 26 µM;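 also: cells exposed to compound for 48 hours before readout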). As to conditions: JHH-DIPG-1 glioma viability, CellTiter-Glo ATP luminescence.
Test [7] is described as follows: SU-DIPG-XXV glioma cell viability, MIPE5.0 library, qHTS (AID 1347068; cut-off not given, nearly all actives have IC50 up to about 30 µM;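 as to IC50: cells exposed to compound for 48 hours before viability readout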). In general terms: qHTS replaces the single test concentration by a dilution series.
Test [8] is described as follows: modifiers of HSF1 nuclear foci, imaging, Selleck Cancer Library (AID 1347162; in the data active = plate-normalised HSF1 focus index below about 0.46). As to conditions: human cells, at 10 µM; SSMD: measured here: HSF1 foci SSMD mean; cell count: measured here: cell number; plate-normalised HSF1 focus index: stronger effect = lower value.
The nature of test [9]: ovarian cancer cell viability with rucaparib, profiling panel, oncology-focused library, rucaparib conditional (AID 1508598). Conditions: patient-derived ovarian cancer cells, CellTiter-Glo viability, 144 h, stronger effect = lower value.
A short description of test [10]: sensitizers of A549 cells to miR-34 induction, primary screen, imaging, A549 dox-inducible miR-34, nuclei and caspase counts (AID 1347080;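 active = compounds whose cell count with miR-34 switched on is under 0.7 times the count with it off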). Conditions: A549 miR-34 inducible, Hoechst nuclei count, 48 h.
Test [11] can be described thus: survival rescue of mitochondrial mutant cells in low glucose, primary screen, MELAS cybrids, Rieske KO mouse fibroblasts, CellTiter-Glo (AID 1508586;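 active = mean z-score across replicates of 1.96 or higher in either the MELAS or the Rieske mutant cell line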;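 also: z relative to plate mean and SD of compound and empty wells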).

SMILES strings stand for the structures. Records with an inconclusive call do not appear. Active and inactive are the calls of the source.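 The calls were made as follows, unless noted: active = normalized viability below 100% at a tested concentration; inactive = the rest.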

As for `COC[C@H](NC(=O)c1cnc(C)s1)C(=O)N[C@@H](COC)C(=O)N[C@@H](Cc1ccccc1)C(=O)[C@@]1(C)CO1`, the AC50 in test [1] is 186 nM (active); in test [2], 148 nM (active); in test [3] it was 148 nM (active); in [4], 332 nM (active).

For `CCN(CC)CCCCNc1nc2cc(Cl)c(Cl)cc2nc1-c1ccc(-c2cccs2)s1`, the concentration at half-maximal activity (AC50) is 6610 nM (active) in test [1]; 7430 nM (active) in [2]; 7430 nM (active) in test [3]; 5250 nM (active) in test [5]; 14800 nM (active) in test [4]; 9340 nM (active) in [6].

In the case of `CCN1CCC(n2cc(CNc3cc(Cl)c4ncc(C#N)c(Nc5ccc(F)c(Cl)c5)c4c3)nn2)CC1`, the AC50 in [1] is 18600 nM (active); in test [2], 20900 nM (active); in test [3], 18700 nM (active); in [5] it was 23500 nM (active); in test [4] it was 16600 nM (active).

Turning to `CS[C@H]1SC[C@@H]2C(=O)N(C)[C@H](C(C)C)C(=O)OC[C@H](NC(=O)c3cnc4ccccc4n3)C(=O)N[C@H](C)C(=O)N(C)[C@H]1C(=O)N(C)[C@H](C(C)C)C(=O)OC[C@H](NC(=O)c1cnc3ccccc3n1)C(=O)N[C@H](C)C(=O)N2C`, the AC50 is 3.31 nM (active) in [1]; 1.18 nM (active) in test [2]; 2.63 nM (active) in [3]; 2.96 nM (active) in test [5]; 1.86 nM (active) in test [6]. Besides, the IC50 in test [7] was 13.2 nM (active).

On to `CC(=O)OCC(=O)[C@@]1(O)[C@H](C)C[C@H]2[C@@H]3C=C(C)C4=Cc5c(cnn5-c5ccccc5)C[C@]4(C)[C@H]3[C@@H](O)C[C@@]21C`, for which the AC50 in [1] is 20900 nM (active); in [2], 9350 nM (active); in test [3], 5260 nM (active); in test [5] it was 23500 nM (active); in test [4] it was 26400 nM (active). In test [7], the result was inactive.

As for `CC(C)C[C@H](NC(=O)CNC(=O)c1cc(Cl)ccc1Cl)B1OC(=O)CC(CC(=O)O)(C(=O)O)O1` (stereo partly specified), the AC50 in test [1] was 209 nM (active); in [2], 132 nM (active); in [3], 66.2 nM (active); in test [5], 83.3 nM (active); in [6] it was 235 nM (active). Also, in [7], the IC50 is 132 nM (active). Moreover, the SSMD in test [8] worked out at 2.92. In test [8], the cell count stood at 7560. In addition, the plate-normalised HSF1 focus index in test [8] was 1.18 (inactive). Moreover, the viability in [9] (at 0.000305 µM, OCI-C5x cells, with rucaparib 10 µM, 100% = cells with rucaparib alone) is 104% (inactive); in test [9] (at 0.000305 µM, OCI-C5x cells, without rucaparib) it was 124% (inactive); in [9] (at 0.000305 µM, OCI-P5x cells, with rucaparib 20 µM, 100% = cells with rucaparib alone), 111% (inactive); in test [9] (at 0.000305 µM, OCI-P5x cells, without rucaparib), 113% (inactive); in [9] (at 0.00122 µM, OCI-C5x cells, with rucaparib 10 µM, 100% = cells with rucaparib alone) it was 107% (inactive); in [9] (at 0.00122 µM, OCI-C5x cells, without rucaparib), 123% (inactive). Besides, the viability in test [9] (at 0.00122 µM, OCI-P5x cells, with rucaparib 20 µM, 100% = cells with rucaparib alone) is 111% (inactive); in test [9] (at 0.00122 µM, OCI-P5x cells, without rucaparib), 110% (inactive); in [9] (at 0.00488 µM, OCI-C5x cells, with rucaparib 10 µM, 100% = cells with rucaparib alone), 100% (inactive); in test [9] (at 0.00488 µM, OCI-C5x cells, without rucaparib), 122% (inactive); in [9] (at 0.00488 µM, OCI-P5x cells, with rucaparib 20 µM, 100% = cells with rucaparib alone) it was 112% (inactive); in test [9] (at 0.00488 µM, OCI-P5x cells, without rucaparib), 110% (inactive). Moreover, the viability is 107% (inactive) in [9] (at 0.0195 µM, OCI-C5x cells, with rucaparib 10 µM, 100% = cells with rucaparib alone); 119% (inactive) in test [9] (at 0.0195 µM, OCI-C5x cells, without rucaparib); 97.5% (active) in test [9] (at 0.0195 µM, OCI-P5x cells, with rucaparib 20 µM, 100% = cells with rucaparib alone); 104% (inactive) in test [9] (at 0.0195 µM, OCI-P5x cells, without rucaparib); 101% (inactive) in test [9] (at 0.0781 µM, OCI-C5x cells, with rucaparib 10 µM, 100% = cells with rucaparib alone); 118% (inactive) in [9] (at 0.0781 µM, OCI-C5x cells, without rucaparib). The viability is 103% (inactive) in test [9] (at 0.0781 µM, OCI-P5x cells, with rucaparib 20 µM, 100% = cells with rucaparib alone); 100% (inactive) in test [9] (at 0.0781 µM, OCI-P5x cells, without rucaparib); 25% (active) in [9] (at 0.313 µM, OCI-C5x cells, with rucaparib 10 µM, 100% = cells with rucaparib alone); 16.8% (active) in test [9] (at 0.313 µM, OCI-C5x cells, without rucaparib); 12.3% (active) in [9] (at 0.313 µM, OCI-P5x cells, with rucaparib 20 µM, 100% = cells with rucaparib alone); 3.86% (active) in test [9] (at 0.313 µM, OCI-P5x cells, without rucaparib). The viability in test [9] (at 1.25 µM, OCI-C5x cells, with rucaparib 10 µM, 100% = cells with rucaparib alone) is 6.01% (active); in [9] (at 1.25 µM, OCI-C5x cells, without rucaparib) it was 5.13% (active); in test [9] (at 1.25 µM, OCI-P5x cells, with rucaparib 20 µM, 100% = cells with rucaparib alone) it was 2.61% (active); in test [9] (at 1.25 µM, OCI-P5x cells, without rucaparib), 1.15% (active); in test [9] (at 5 µM, OCI-C5x cells, with rucaparib 10 µM, 100% = cells with rucaparib alone), 1.84% (active); in test [9] (at 5 µM, OCI-C5x cells, without rucaparib) it was 1.81% (active). Moreover, the viability is 1.46% (active) in test [9] (at 5 µM, OCI-P5x cells, with rucaparib 20 µM, 100% = cells with rucaparib alone) and 0.836% (active) in test [9] (at 5 µM, OCI-P5x cells, without rucaparib).

For the compound `COc1ccc(F)c(F)c1C(=O)c1cnc(NC2CCN(S(C)(=O)=O)CC2)nc1N`, the AC50 in test [1] is 1860 nM (active); in [2] it was 2640 nM (active); in test [3] it was 1180 nM (active); in test [5], 2090 nM (active); in test [6], 3720 nM (active). Besides, in test [4], the call was inactive. Further, the IC50 in test [7] is 1860 nM (active). In addition, the fold change was 0.981 (inactive) in test [10] (stronger effect = lower value, cell number ratio, induced over uninduced) and 0.805 in test [10] (measured here: relative caspase fold change +Dox/-Dox). In addition, the cell count in test [10] (measured here: total cells with miR-34 induction, stronger effect = lower value) came out at 1740; in test [10] (measured here: total cells without miR-34 induction), 1770. For the same compound, the z-score in [11] (MELAS cybrid survival, CellTiter-Glo 48 h, stronger effect = higher value) is 2.86 (active); in test [11] (Rieske KO mouse fibroblast survival, CellTiter-Glo 72 h) it was -3.07.
